Screening data: PubChem, several laboratories
tim10-1 inh: tim10-1 yeast growth inhibition; S. cerevisiae tim10-1 ts strain growth, BacTiter-Glo, 24 h; inhibition, % at 20 µM; actives 2.2% (n = 330,000);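 active = inhibition of at least 40%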;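 note: mutant grown at 25 °C; 0% = DMSO wells with yeast and 100% = wells holding no yeast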
NLRP3 yeast inh: inhibitors of NALP3 inflammasome in yeast; Yeast reconstituted NLRP3/ASC/caspase-1, beta-gal luminescence, 24 h; inhibition, % at 10 µM; actives 0.39% (n = 330,000); AID 2825;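 active = inhibition of 50% or more; inactive = inhibition below 50%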;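 note: plate controls were induced DMSO wells for no effect and uninduced yeast grown without galactose for full effect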
TIM10 inh: TIM10 yeast growth inhibition; AID 463195; actives 1.4% (n = 330,000); S. cerevisiae TIM10 strain growth, BacTiter-Glo luminescence, 24 h; inhibition, % at 10 µM;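 active = inhibition of 40% or more at the single tested concentration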;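 note: wild-type TIM10 isogenic control strain grown at permissive 25 °C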
PfHsp90 set2: reduces growth (ATP signal) of yeast expressing P. falciparum Hsp90; S. cerevisiae expressing PfHsp90, BacTiter-Glo ATP, 48 h; yeast lacking PDR1 and PDR3 efflux regulators; inhibition, % at 9.4 µM; actives 0.32% (n = 310,000);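 active = every replicate shows inhibition above about 80%, whatever the replicate mean, limit read from the data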;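 note: 0% = DMSO neutral controls and 100% = 20 µM radicicol positive controls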
tim23-1 inh: tim23-1 yeast growth inhibition. S. cerevisiae tim23-1 growth, BacTiter-Glo luminescence, 24 h. inhibition, % at 20 µM. actives 1.3% (n = 330,000). AID 463212;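 active = growth inhibition of the mutant yeast at or above 50%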;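 note: temperature-sensitive mutant grown at 25 °C; plate controls were DMSO-treated mutant yeast for no effect and medium wells lacking yeast for full effect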
SKKanGAS inh: blocks kanamycin growth of S. pyogenes SKKanGAS strain. actives 1.3% (n = 300,000). inhibition, % at 7.5 µM. BacTiter-Glo, 6 h;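 active = mean replicate score, as percent of positive control median, at least 50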;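 note: strain carries kanamycin resistance gene driven by streptokinase promoter and grows in 40 µg/ml kanamycin; loss of luminescence reflects streptokinase promoter inhibition or plain growth inhibition; 0% = median of DMSO wells and 100% = positive control at its reference dose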
Numbers without * were called inactive; ? = inconclusive; · = no result given. Compounds with a hit are over-represented: about 4.6% of the library has one in this group of screens.

SMILES	tim10-1 inh	NLRP3 yeast inh	TIM10 inh	PfHsp90 set2	tim23-1 inh	SKKanGAS inh
O=C(NCCC1=CCCCC1)c1cnsn1	12	-4	2	-18	6	-1
Cc1cc(NC(=S)N(Cc2ccc(Cl)cc2)Cc2ccc(C(=O)O)cc2)ccc1Cl	14	3	17	-40	26	64*
O=C(CSc1nc2ccccc2c(=O)n1Cc1ccccc1)Nc1ccc(Br)cc1C(=O)O	18	4	-4	-11	20	52*
CCOc1ccc(NC(=O)NC(=O)N(C(C)C)S(C)(=O)=O)cc1	9	-7	11	13	-9	1
O=c1[nH]c(N/N=C/c2cc3c(cc2[N+](=O)[O-])OCO3)nc2ccccc12	6	-5	-4	1	-2	8
O=C(COc1ccccc1)NC1C(=O)N2C(C(=O)O)=C(Cl)CSC12 (centres undefined)	-3	9	-4	-4	1	102*
O=C(NCc1ccc(Cl)cc1)c1ccc2ccccc2n1	11	11	26	-6	27	3
CCCC(=O)c1ccc(N2CCC(C)CC2)c(F)c1	7	32	-21	5	12	1
Cc1ccc(-n2nc(-c3ccco3)cc2C(=O)O)cc1	6	7	8	22	-4	-3
Cc1cc(C)nc(SCC(=O)N/N=C/c2ccc3c(c2)OCO3)n1	-5	11	-5	23	7	11
Cc1oc(-c2cc(Cl)cc(Cl)c2)cc1C(=O)NCCc1ccccc1	29	15	17	-4	17	51*
CCOc1ccc(N=Nc2ccc(O)c3ncccc23)cc1	4	7	21	39	36	92*
CCOc1ccc(N2C(N)=NC(N)=NC2(C)C)cc1	-6	25	-2	26	-5	95*
CCC1=NN(C(=O)c2ccccc2O)C(O)(c2ccccc2)C1 (centres undefined)	-15	23	21	17	36	54*
Cc1oc2cc(Br)c(O)c(Br)c2c1-c1ccccc1	·	·	·	-27	·	83*
CCOC(=O)c1cccc(N2C(N)=NC(N)=NC2(C)C)c1	-5	9	-23	-56	-9	91*
CCn1cc(C(=O)O)c(=O)c2cc(F)c(N3CCN(C(=S)NC(=O)c4cc(OC)cc(OC)c4)CC3)cc21	35	16	-3	2	17	?
O=C1C(Cl)=C(Nc2ccc3cn[nH]c3c2)C(=O)c2ccccc21	·	·	·	-54	·	73*
O=S(=O)(NCCS(=O)(=O)N1CCN(c2ccccc2)CC1)c1ccccc1	-6	13	1	-13	11	-6
Oc1ccc(N=Nc2ccc3c(c2)OCCO3)c2ncccc12	33	25	2	-41	33	89*
COc1cc(/C=N/Nc2ccc(C(F)(F)F)cn2)cc(OC)c1O	5	29	2	-21	11	-6
O=C(Nc1nnc(-c2ccco2)o1)c1ccc(Cl)s1	15	8	1	17	18	51*
Cc1ccc(-n2c(-c3ccc(Br)cc3)c[n+]3c2CCc2ccc4cccnc4c2-3)cc1	·	·	·	-20	·	81*
CC(C)CC(=O)NC(=S)N(Cc1ccccc1)Cc1ccccc1	31	29	27	-37	32	54*
O=S(=O)(NCCc1ccc(F)cc1)c1ccc(F)cc1Br	6	·	-11	4	42	·
SMILES	tim10-1 inh	NLRP3 yeast inh	TIM10 inh	PfHsp90 set2	tim23-1 inh	SKKanGAS inh
O=C(O)/C=C/c1cn(-c2ccccc2)nc1-c1cccc([N+](=O)[O-])c1	17	12	-8	-12	27	0
CC(c1ccccc1)N1C(=O)c2ccc(C(=O)Nc3ccc(Br)cc3C(=O)O)cc2C1=O (centres undefined)	16	-2	7	-2	30	53*
O=C(CCCN1C(=O)c2cccc3cccc(c23)C1=O)N1CCN(c2ccc(F)cc2)CC1	13	29	24	0	40	7
Cc1ccc(C(=O)CC(=O)c2ccccc2C)c(O)c1	16	0	8	-1	49	97*
O=C(Cc1cccs1)Nc1cccc(-c2nc3cc4ccccc4cc3[nH]2)c1	·	·	·	24	·	72*
CCOc1ccccc1NC(=S)N(CCC(C)C)C1CCN(C(C)=O)CC1	15	5	6	-2	11	-6
C=CCn1c(SC(C)CC)nc(O)cc1=O (centres undefined)	2	2	-3	3	-13	52*
N#Cc1cc(O)c(-n2nnc3ccccc32)cc1C#N	-2	2	7	-21	6	-7
O=C1NC(=Nc2ccc(Cl)cc2)SC1Cc1cc(Cl)ccc1Cl (centres undefined)	14	6	11	4	9	82*
CCOC(=O)c1ccc(NS(=O)(=O)c2ccc(Cl)nc2)cc1	4	15	16	·	13	5
O=C(O)c1cccc(-c2ccc(/C=C3/SC(=Nc4ccccc4)N(Cc4cccnc4)C3=O)o2)c1	36	11	19	-16	15	53*
O=C(O/N=C(\c1ccccc1)c1ccccn1)c1ccc(Cl)c(Cl)c1	34	2	13	11	5	7
CN(C)CCOc1ccc(/C(=C(/CCCl)c2ccccc2)c2ccccc2)cc1	13	8	12	-5	11	101*
COc1ccccc1C#Cc1ccc2c(=O)c3ccccc3n(C)c2c1	25	11	-8	·	2	6
Cc1cc(Nc2ccccc2)n(-c2nc3ccccc3[nH]2)n1	-1	2	25	-17	-2	114*
COc1cc(S(=O)(=O)N2CCN(c3ccccc3)CC2)ccc1Cl	-3	2	3	-19	13	2
Cc1csc(NC(=O)c2cc3c(s2)CCCC3)n1	36	11	36	-46	50	9
COc1ccc(OCCCC(=O)Nc2nc(-c3ccccn3)cs2)cc1	-11	27	15	0	18	73*
COC(=O)c1cc(-c2ccc(C)cc2)n[nH]1	10	-10	8	8	1	4
